Screens deposited in PubChem by National Center for Advancing Translational Sciences (NCATS).
Tau fibril ThT: blocks human tau fibril formation measured by thioflavin T; P10636; Potency, µM (series often up to 57.4 µM), for the others: at the top dose activity, negative = inhibition, hits mostly inhibitors; 2.1% of 270,000 active; recombinant tau K18 P301L, heparin-induced fibrillization, ThT fluorescence; further: potency means the concentration at half of the fitted maximal effect; nearly all actives have a fitted effect of over 55% in size
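Using a mix of unlabeled (15 uM) and Alexa 594-labeled (0.24 uM) tau K18 P301L, heparin-triggered fibrillization over 6 hr at 37 C was scored by ThT fluorescence.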
Tau fluor counter: counter-screen for tau fibril formation inhibitors | tau K18 P301L Alexa594 fluorescence, heparin fibrillization | Potency, µM (highest dose often 57.7 µM), inactives show at the top dose activity change, negative = decrease | 0.93% of 280,000 active; further: potency means the concentration at half of the fitted maximal effect; nearly all actives have a fitted effect of over 55% in size
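Human K18 P301L tau (15 uM unlabeled plus 0.24 uM Alexa 594-labeled, final) in 100 mM sodium acetate pH 7 was mixed with compound and 20 uM heparin and incubated 6 hr at 37 C.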
Tau FP inhib: inhibitors of human tau fibril formation | Potency, µM (highest dose often 57.7 µM), inactives show at the highest dose activity, negative = inhibition, most hits filed as inhibitors | AID 1468 | 0.39% of 280,000 active | K18 P301L tau heparin fibrillization, Alexa594 FP, 6 h; further: potency means the concentration at half of the fitted maximal effect; nearly all actives have a fitted effect of over 55% in size
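Heparin (20 uM) drove fibril formation of recombinant tau K18 P301L, 15 uM unlabeled with 0.24 uM Alexa 594 label, for 6 hr at 37 C in 100 mM sodium acetate pH 7. Fluorescence polarization (555/632 nm) read 1 hr after 30 uM ThT.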
KDM4E inh: blocks human JMJD2E demethylase activity; JMJD2E catalytic domain, FDH-coupled NADH fluorescence (FDH is formaldehyde dehydrogenase); Potency, µM (series often up to 57.1 µM), for the others: at the highest dose activity change, negative = inhibition, actives largely listed as inhibitors; 1.6% of 230,000 active; AID 2147; active means well fitted inhibition curve with a large enough effect, not every such curve was filed as active; inconclusive means small, poorly fitted or top-dose-only effect, or another doubt; inactive means no such curve, though single readings can be large or run the other way;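 further: potency means the concentration at half of the fitted maximal effect; 0% = wells with enzyme and -100% = buffer wells without enzyme; nearly all actives have a fitted effect of over 50% in size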
Target sequence (B2RXH2 1-337 limits assumed): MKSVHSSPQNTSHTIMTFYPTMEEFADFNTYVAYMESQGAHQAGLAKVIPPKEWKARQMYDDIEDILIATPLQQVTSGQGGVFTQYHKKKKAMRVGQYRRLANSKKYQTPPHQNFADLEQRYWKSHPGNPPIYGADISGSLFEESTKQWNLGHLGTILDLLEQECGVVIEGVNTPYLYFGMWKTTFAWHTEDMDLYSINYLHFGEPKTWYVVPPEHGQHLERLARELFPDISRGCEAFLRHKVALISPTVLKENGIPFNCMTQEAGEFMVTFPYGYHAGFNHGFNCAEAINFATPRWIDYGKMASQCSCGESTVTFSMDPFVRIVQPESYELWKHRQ
NPSR antagonist: antagonists of human neuropeptide S receptor cAMP signaling | 1% of 220,000 active | Potency, µM (highest dose often 38.3 µM), inactives show at the top dose activity change, negative = inhibition, usual class: inhibitors | Q6W5P4 | CHO-NPSR cells, cAMP TR-FRET, antagonist mode; further: potency means the concentration at half of the fitted maximal effect; nearly all actives have a fitted effect of over 50% in size
Target sequence (Q6W5P4 whole entry, looked up): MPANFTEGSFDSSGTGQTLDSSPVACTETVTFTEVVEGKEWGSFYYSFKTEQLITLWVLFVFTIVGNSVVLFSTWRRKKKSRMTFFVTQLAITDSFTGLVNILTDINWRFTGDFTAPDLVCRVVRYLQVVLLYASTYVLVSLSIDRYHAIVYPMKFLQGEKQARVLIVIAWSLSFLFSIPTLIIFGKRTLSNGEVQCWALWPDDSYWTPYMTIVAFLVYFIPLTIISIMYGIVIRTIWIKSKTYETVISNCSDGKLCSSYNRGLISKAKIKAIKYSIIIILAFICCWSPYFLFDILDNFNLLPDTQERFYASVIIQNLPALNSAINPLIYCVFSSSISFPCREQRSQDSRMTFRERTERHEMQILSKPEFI
PNC assembly inh: inhibitors of perinucleolar compartment assembly; 3.1% of 140,000 active; PC3M PTB-GFP, PNC prevalence imaging, 16 h; active compounds read low; activity change (PNC), negative = inhibition, % at 10 µM;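 active means readout at or below -70, meaning at least 70% loss of cells showing the perinucleolar compartment, a nuclear body marking cancer cells; inconclusive means readout between -30 and a set limit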;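 further: plate controls were DMSO wells for no effect and camptothecin positive control wells for full effect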
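Compounds are pinned in duplicate onto adhered PC3M cells stably expressing GFP-tagged PTB and incubated 16 h at 37 C. Cells are then fixed, nuclei stained with Hoechst, and PNC-positive cells counted.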
Numbers without * were called inactive; ? = inconclusive; / = no result given; [ ] = another dose, or the depositor's remark. Rows were chosen to be rich in hits. Some 5.1% of all compounds tested hit in one or more screens of this group. Unless noted, the call rests on the fitted dose curve; in most records, active means well fitted curve in the direction sought with a large enough effect; inconclusive means small, poorly fitted or top-dose-only effect, or another doubt; inactive means no such curve, though single readings can be large; an effect the other way counts as inactive or inconclusive. Unless noted, on the % scale 0 is the no-effect control and ±100 the full control effect.

SMILES	Tau fibril ThT	Tau fluor counter	Tau FP inhib	KDM4E inh	NPSR antagonist	PNC assembly inh
O=C(NCc1cccnc1)c1cccc2c1C(=O)N(C1CCCCC1)C2	-1.9%	2.7%	12.8%	0.4%	-23.5%[46.1 µM]	-100.0*
COc1cc(/C=C2/C(C)=C(C#N)c3nc(N)c(C#N)c(C)c32)ccc1OCC(=O)O	14.1µM*	?	?	?	-10.1%	/
CCOC(=O)c1[nH]c(C)c(C(=O)NCCc2ccccc2)c1C	-2.2%	-5.1%	1.2%	/	/	/
CCOc1ccccc1CNC(=O)c1cnc2sc(N3CCCCCC3)nn2c1=O	-10.5%	-7.9%	-1.9%	/	/	/
Cc1cc(C)n(-c2nnc3n2N=C(c2ccccc2)CS3)n1	8.7%	6.9%	4.3%	-5.3%	21.8%[46.1 µM]	-135.3*
COC(=O)c1cc2oc3ccccc3c2n1Cc1cccc(C)c1	4.5%	-7.8%	-6.4%	/	/	/
COc1ccc(Br)cc1/C(C)=N/NC1=NCCN1	-6.1%	-4.7%	-4.0%	1.2%	-0.3%[46.1 µM]	-17.0
Cc1ccc2nc(-c3ccc(Cl)s3)c(Nc3ccc4c(c3)OCCO4)n2c1	-15.0%	?	10.0%	/	/	/
CC(C)Oc1ccc(CNC(=O)C2CCN(Cc3cc4ccccc4n3Cc3ccccc3)CC2)cc1	-2.3%	-8.1%	-7.1%	/	/	/
CS(=O)(=O)c1nc(-c2cccs2)cc(C(F)(F)F)n1	-2.1%	-6.2%	-10.5%	?	3.16µM*	18.8
COc1ccc2c(c1)-c1nc(NC(=O)c3cc(OC)c(OC)c(OC)c3)sc1CC2	-11.9%	?	4.5%	/	/	/
O=C(NCc1ccco1)c1ccc2c(c1)N(Cc1ccccc1F)C(=O)c1ccccc1S2=O (centres undefined)	-0.6%	-26.8%	-13.5%	/	/	/
CCc1nnc2c3ccccc3nc(Nc3cc(C)cc(C)c3)n12	-10.8%	-14.1%	-5.1%	/	/	/
CCOC(=O)OCC1OC(c2ccccc2)C=CC1Oc1ccc2oc(=O)cc(C)c2c1 (centres undefined)	-3.4%[11.5 µM]	-6.4%[11.6 µM]	-3.4%[11.6 µM]	/	/	/
CN=C(NC#N)Nc1ccc(C2=NNC(=O)CC2C)cc1 (centres undefined)	-7.9%	0.1%	-4.4%	-27.1%	?	/
C/C(=N\OCC(=O)N/N=C/c1ccccc1)c1cccs1	-14.8%	-17.0%	-5.2%	1.3%	-17.3%[46.1 µM]	2.3
Cc1cccc(CNC(=O)C(=O)Nc2ccccc2C)c1	-4.3%	-14.5%	-14.1%	/	/	/
Cc1ccc(Nc2nnc(-c3ccc(C)c(S(=O)(=O)N4CCOCC4)c3)c3ccccc23)cc1	3.5%	-5.9%	-12.7%	/	/	/
O=C(CSCc1cnn(-c2ccccc2)c1-n1cccc1)NCc1ccc2c(c1)OCO2	-5.3%	-8.3%	11.5%	-5.6%	-16.8%[46.1 µM]	-100.0*
COc1ccc(C)cc1NC(=O)CN(c1ccccc1F)S(C)(=O)=O	-12.5%	-15.9%	-10.6%	-0.9%	-9.7%[46.1 µM]	-3.2
CC(=O)N1c2ccc(S(=O)(=O)Nc3ccc(Cl)cc3C)cc2CC1C (centres undefined)	-5.3%	-12.9%	1.6%	/	/	/
COc1cc(/C=N/Nc2nc(-c3ccc(S(=O)(=O)N(C)C)cc3)cs2)ccc1O	10µM*	12.6µM*[quencher]	2.7%	-12.5%	?	/
CCN(CC)c1ccc(NC(=S)Nc2ccc(F)cc2)cc1	12.6µM*	?	?	8.91µM*	-10.8%	/
COc1ccc(Nc2c3c(nc4ccc(NC(=O)c5cc(Cl)ccc5OC)cc24)CCCC3)cc1OC	7.08µM*	?	-5.6%	/	/	/
O=C(c1ccc(C(=O)N2CCCc3ccccc32)nc1)N1CCCc2ccccc21	-4.8%	-13.5%	-12.4%	7.8%	-24.2%[46.1 µM]	-100.3*
SMILES	Tau fibril ThT	Tau fluor counter	Tau FP inhib	KDM4E inh	NPSR antagonist	PNC assembly inh
CCCCNC(=S)Nc1ccc2cn[nH]c2c1	-13.7%	0.7%	-8.1%	-14.0%	21.0%	-83.7*
CCOC(=O)Cc1csc(NC(=O)c2sc3nc4ccc(CC)cc4cc3c2N)n1	8.91µM*	-28.5%	2.7%	?	-15.1%[46.1 µM]	?
CC1CCC(C(C)C)C(OC(=O)COC(=O)c2cc(O)ccc2N)C1 (centres undefined)	-13.7%	11.2µM*[quencher]	?	?	-44.0%	40.5
COC(=O)/C(=C\c1cc(OC)c(OC)c(OC)c1)c1nc2ccccc2[nH]1	?	-3.7%	2.2%	?	-23.6%	/
O=C(COC(=O)[C@H](Cc1ccccc1)NC(=O)c1ccco1)NC(c1ccccc1)c1ccccc1	-0.2%	-19.1%	6.2%	-0.6%	-23.7%[46.1 µM]	?
CCOC(=O)C1=C(c2ccccc2)O/C(=C(\C(=O)OC)C(F)(F)F)S1	-5.3%	-9.4%	-2.6%	?	-16.7%[46.1 µM]	-2.8
COC(=O)c1c(NC(=O)C2COc3ccccc3O2)sc2c1CCN(C(C)=O)C2 (centres undefined)	-10.0%	11.4%	0.6%	?	0.6%	?
Cc1ccc(NC(=O)CSc2ccc(-c3sc(-c4ccccc4)nc3C)nn2)cc1F	?	?	-7.7%	/	/	/
CCOc1ccc(NC(=S)N(CCc2c(C)[nH]c3ccccc23)Cc2ccco2)cc1	?	12.6µM*[quencher]	?	10.6%	-15.7%	17.7
COc1cc(OC)c(OC)cc1/C=N/Nc1nc2ccccc2[nH]1	?	-21.8%	0.8%	-2.1%	-3.8%	/
c1ccc(-c2c(-c3ccccc3)n(Cc3ccco3)c3ncnc(NCCCn4ccnc4)c23)cc1	?	-25.7%	-11.8%	?	25.1µM*	-16.0
Cc1ccc(-c2cc(C(=O)OCC(=O)Nc3cc(C)on3)c3ccccc3n2)c(C)c1	-2.3%	-21.2%	?	1.0%	?	-82.4*
COc1cc(Nc2nc(SCc3ccccc3F)nc3ccccc23)cc(OC)c1	?	?	7.08µM*	/	/	/
COC(=O)CCS(=O)(=O)c1nc(-c2ccccc2)cc(C(F)(F)F)n1	4.5%	6.2%	-6.2%	-16.7%	10µM*	19.9
CCOc1ccc(-c2nnc3n2N=C(c2ccc(OC)cc2)CS3)cc1	2.2%	6.0%	-4.3%	6.1%	-21.6%[46.1 µM]	13.6
O=C(CSc1nc2ccccc2nc1Cc1ccc(F)cc1)Nc1ccc2c(c1)OCO2	1.1%	-13.5%	-7.8%	/	/	/
CS(=O)c1nc(-c2ccc(Br)cc2)cc(-c2ccccc2)c1C#N (centres undefined)	?	-23.1%	?	-23.9%	12.6µM*	8.9
